Test results taken from the supplement of paper PMC12636033.
± gives the standard deviation of the averaged measurements. Whole data set: some 33,000 sequences, median “E-score (rank enrichment, -0.5 to 0.5)” near -0.0043, cut for the highest 2% near 0.24. This is one part of a sample in which the highest values are shown more often than they occur.

These sequences were tested on 2Sp-muMax20 (muMax20 with two 2,6-bis(methyl)pyridine Cys staples) (assay: PBM 8-mer E-score (E-score (rank enrichment, -0.5 to 0.5)); higher = stronger preferential binding).
Method: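 Protein binding microarray (universal PBM chip covering all 10-mers in fixed probe flanks) with chemically synthesized human Max(13-93) bHLH-LZ analogs (not full-length Max) bearing noncanonical residues (hArg, Tha, Aib, Nle at 65) and aromatic Cys staples. Read-out per 8-mer (and its reverse complement): E-score (rank-based enrichment, -0.5 to 0.5) and Z-score of median probe intensity.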

Sequence	PBM 8-mer E-score
CCCAACTA	0.161 ± 0.022
AACGCCCT	-0.0766 ± 0.052
GCCAGAGC	-0.206 ± 0.099
GACGTGAA	-0.25 ± 0.025
ATGAAAGA	0.095 ± 0.12
ATTGAAGA	0.237 ± 0.023
AATCAACA	0.262 ± 0.024
TAGACCCA	0.282 ± 0.061
ATCGGCCG	-0.187 ± 0.13
GATAAACC	-0.167 ± 0.039
ACTGAGAT	0.0783 ± 0.12
CTGGTAGC	-0.131 ± 0.011
GAGGCGCA	0.0587 ± 0.03
CTTCGTTC	-0.0473 ± 0.038
CCGATAAG	-0.181 ± 0.034
CCCAATTA	0.203 ± 0.057
GTACCAAC	-0.0554 ± 0.078
AGATGCCG	-0.118 ± 0.13
CGGTCGTC	-0.18 ± 0.017
AATTTATA	0.27046 ± 0.00013
GAAGCGCC	-0.146 ± 0.03
AATGGCAA	0.00112 ± 0.089
ATATATCA	0.212 ± 0.014
CTTATGAC	0.0201 ± 0.0061
GGCCTATA	-0.243 ± 0.01
CCAGACCC	-0.142 ± 0.016

Sequence	PBM 8-mer E-score
TCCGAAAA	-0.0537 ± 0.063
GTATTCTA	0.134 ± 0.021
AACCGTAA	0.0404 ± 0.047
GCTGTTCA	0.0277 ± 0.084
CTTTCGGA	-0.125 ± 0.009
ATGTTTTA	0.0882 ± 0.015
CATTAATA	0.201 ± 0.014
GCCCCTCA	0.0361 ± 0.077
AATGTTAC	0.0165 ± 0.1
GACGTGGA	0.055 ± 0.0074
ATATGGGC	0.249 ± 0.04
AATATATG	0.303 ± 0.0091
CACATCCA	0.103 ± 0.042
ATCACGAG	-0.0973 ± 0.13
GGTGTGTA	0.0384 ± 0.034
GAATTGGC	0.0412 ± 0.066
ACCCACGT	0.284 ± 0.0034
CGAGCGAA	0.0234 ± 0.064
ACTAGCAC	0.0515 ± 0.15
ATTTGGGC	0.119 ± 0.05
TGGGGAAA	0.306 ± 0.022
ACATAGCT	-0.143 ± 0.0071
AAACCTGA	-0.0739 ± 0.087
AACACTCC	-0.151 ± 0.012
TCATGCAA	0.219 ± 0.014
GCCTTAGC	-0.154 ± 0.029

Sequence	PBM 8-mer E-score
TACGAGAA	0.0414 ± 0.0095
ATCACATG	0.305 ± 0.021
GCGGCAGA	-0.228 ± 0.049
CGTGACTA	0.0126 ± 0.018
ACGTGGTC	0.129 ± 0.092
GCGCGTGA	0.2082 ± 0.00059
ATACATAA	0.0924 ± 0.008
TAAGAGCA	0.145 ± 0.072
ACTGATAT	0.0652 ± 0.073
TCGCCCCA	0.246 ± 0.013
AAACTGTA	0.00471 ± 0.023
AACTATAA	0.199 ± 0.015
AAGACTAA	0.0726 ± 0.081
CCTATTAA	0.154 ± 0.024
ATACATAT	0.258 ± 0.0069
AGGTGGCA	-0.0941 ± 0.015
ACCTTAAT	0.0925 ± 0.027
ACACATGG	0.194 ± 0.019
ACCACATG	0.318 ± 0.0037
ACATATCA	0.299 ± 0.0056
ACATGGGG	0.246 ± 0.072
GGGGGAAA	-0.0158 ± 0.089
GAGTCAAA	-0.0157 ± 0.11
AATAATTA	0.28 ± 0.019
GCAAATCC	-0.0919 ± 0.086
CTCCCCCC	-0.0388 ± 0.051

Sequence	PBM 8-mer E-score
ATACTGAC	0.0362 ± 0.0098
AAAATTAT	0.252 ± 0.027
ATACATTG	0.106 ± 0.029
AGCCCAAC	0.0919 ± 0.041
AGACCAAC	-0.0312 ± 0.013
GCAAGCAC	-0.00775 ± 0.028
CGGCGGCA	-0.192 ± 0.016
CTCCTACA	0.0705 ± 0.028
CAGAAAAC	0.0606 ± 0.042
CCGGCCGG	-0.229 ± 0.081
CAAAGGGG	0.00961 ± 0.03
CTCTAGTA	0.125 ± 0.045
CCAGAAAA	-0.0128 ± 0.11
GGGTGGGA	0.297 ± 0.0041
ATATTGAA	0.0994 ± 0.059
GACATGAC	0.00058 ± 0.047
AAATTATG	0.134 ± 0.036
CTGCCCGC	-0.0236 ± 0.011
CAATAATG	0.0692 ± 0.049
ACTGAATG	-0.0577 ± 0.048
AATTATTG	0.196 ± 0.015
CCTCAGAG	-0.228 ± 0.044
GCGCGCGC	0.361 ± 0.053
CCAATGGG	-0.162 ± 0.09
ATGGTATA	0.238 ± 0.028
GGCGTGCA	0.11 ± 0.047

Sequence	PBM 8-mer E-score
TATAGTGA	0.249 ± 0.048
AATATTAT	0.246 ± 0.036
CGTGATCC	-0.0859 ± 0.026
ATTGAAGG	-0.0238 ± 0.14
ACGTTATG	0.284 ± 0.0056
ACGTGGCC	-0.048 ± 0.005
CACGATCG	-0.0926 ± 0.084
ATGGGGCA	0.11 ± 0.12
AATTTGGT	-0.00788 ± 0.03
AAAGATAA	0.218 ± 0.028
CCCCCATA	0.0149 ± 0.042
CATGGCCA	0.0303 ± 0.016
CCATCGGG	-0.247 ± 0.14
CCGCCCCA	0.344 ± 0.054
CAAGCTTA	-0.00639 ± 0.037
CTGATGTA	-0.072 ± 0.074
ACGCTTCA	0.0519 ± 0.091
AACGCGCC	-0.0607 ± 0.047
AACAATTA	0.246 ± 0.078
GCACGTGC	0.472 ± 0.0076
CCACGTTC	-0.0572 ± 0.027
AGGTGGAG	-0.0381 ± 0.055
TACCCTGA	0.0285 ± 0.0041
TAATAAAA	0.231 ± 0.053
CTCAAAGA	-0.106 ± 0.0065
AATTGTAC	0.22 ± 0.0078

Sequence	PBM 8-mer E-score
CCCCAGTC	0.0489 ± 0.031
AGTCATAG	0.0709 ± 0.034
ACCTCACG	-0.0339 ± 0.093
CGCGTGTC	0.139 ± 0.067
ATTTTATA	0.264 ± 0.03
CACACACC	-4e-05 ± 0.065
AAAACATG	0.24 ± 0.078
TTATTAAA	0.166 ± 0.054
TTTATAAA	0.246 ± 0.074
ATATATAA	0.328 ± 0.032
ATGGAGGG	0.168 ± 0.038
ATGTAGAA	0.246 ± 0.053
ATCATTAA	0.0844 ± 0.0038
GACTAGTA	0.223 ± 0.033
CGCCCACA	0.216 ± 0.018
GTCGCGAA	-0.143 ± 0.017
CCTGGAGA	-0.136 ± 0.09
GATATATA	0.204 ± 0.027
AAATGCTA	0.251 ± 0.058
AAATTGAA	0.24 ± 0.083
CACGCGAA	0.0343 ± 0.011
ATGCGCAG	0.0186 ± 0.025
AAGGATAT	0.0821 ± 0.052
AGATGTAG	0.167 ± 0.023
TATGATAA	0.0434 ± 0.066
ATCACGTA	0.00227 ± 0.14

Sequence	PBM 8-mer E-score
ATTTCGTC	0.279 ± 0.019
ATTACAGA	-0.0244 ± 0.14
ATGTACTG	0.0436 ± 0.099
AATAACTA	0.155 ± 0.038
CGTTATGC	0.177 ± 0.027
TAGGTCCA	-0.13 ± 0.058
TGGTGTAA	0.135 ± 0.039
GTAAACTA	0.175 ± 0.032
GAATCATC	-0.0799 ± 0.064
CCGGTCCC	-0.358 ± 0.035
AAATATTG	0.075 ± 0.0023
AGTACACG	0.0271 ± 0.052
ATGCATTC	0.285 ± 0.048
ATCTTAGA	0.0255 ± 0.036
AACACGTA	0.0789 ± 0.055
TGGAACCA	-0.0848 ± 0.06
AGAAGGTC	0.126 ± 0.039
ATACACCC	-0.00554 ± 0.027
CTGTAATC	0.0629 ± 0.045
ACAGTTAG	0.074 ± 0.026
